Source: PubChem BioAssay (NCATS)
Records with an inconclusive call do not appear. A number with no mark means an inactive call. Active and inactive are the calls of the source. Calls follow the shape of the dose curve; as a rule, active = well fitted cell-killing curve with a large enough effect; inconclusive = small, poorly fitted or top-dose-only effect, or effect the other way; inactive = no such curve, though single readings can be large or run the other way.

assay: Quantitative High-Throughput drug screen in 47 multiple myeloma cell lines against the NCATS MIPE library collection: FR4_PLB cell viability assay (AID 1918924; also: nearly all actives have a fitted effect of over 35% in size;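 as to viability (% of DMSO control): 100% = DMSO-treated cells and 0% = wells with media only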); conditions: FR4_PLB myeloma cells viability, CellTiter-Glo ATP, 48 h; series mostly up to 45.8 µM; viability (% of DMSO control): at the top concentration
How it was run: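 Steps: seed 500 cells per well; pin-transfer MIPE 4.0 library; incubate 48 h at 37C, 5% CO2, humidified; add CellTiter-Glo, 5 min room temperature; read luminescence.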
Potency is read from the fitted curve at half-maximal effect.

| SMILES | Potency | viability (% of DMSO control) |
| --- | --- | --- |
| COC(=O)Nc1ccc(-c2nc(N3CCOCC3)c3cnn(C4CCN(C(=O)OC)CC4)c3n2)cc1 | 1.05 µM (active) |  |
| O=C(NCCCCN1CCOCC1)c1cc2ccccc2o1 |  | 116% |
| OCCn1cc(-c2ccc3c(c2)CCC3=NO)c(-c2ccncc2)n1 |  | 105% |
| CCC[C@H](N[C@@H](C)C(=O)N1[C@@H]2CCCC[C@H]2C[C@H]1C(=O)O)C(=O)OCC |  | 114% |
| C[C@@H](O[C@H]1OCCN(Cc2n[nH]c(=O)[nH]2)[C@@H]1c1ccc(F)cc1)c1cc(C(F)(F)F)cc(C(F)(F)F)c1 | 29.6 µM (active) |  |
| C#CCN(C)CC1=Cc2ccccc2Oc2ccccc21 |  | 115% |
| COc1ccc(C=CC(=O)Nc2ccccc2C(=O)O)cc1OC |  | 105% |
| NC[C@H]1O[C@H](O[C@@H]2[C@@H](O)[C@@H](O[C@H]3O[C@H](CO)[C@@H](O)[C@H](N)[C@@H]3O)[C@H](N)C[C@@H]2N)[C@H](O)[C@@H](O)[C@H]1O |  | 106% |
| Cn1c(=O)c(Oc2ccc(F)cc2F)cc2cnc(NC3CCOCC3)nc21 |  | 82.8% |
| CC[C@]1(O)C[C@H]2CN(CCC3=c4ccccc4=N[C]3[C@@](C(=O)OC)(c3cc4c(cc3OC)N(C)[C@H]3[C@@](O)(C(N)=O)[C@H](O)[C@]5(CC)C=CCN6CC[C@]43[C@@H]65)C2)C1 |  | 26.1% |
| CN1CC(=O)NC1=NC(=O)Nc1cccc(Cl)c1 | 20.9 µM (active) |  |
| CCCCC(C)(C)[C@H](O)C=C[C@H]1[C@H](O)CC(=O)[C@H]1CC=CCCCC(=O)O |  | 102% |
| O=C(O)Cc1cccc(OCCCN(Cc2cccc(C(F)(F)F)c2Cl)CC(c2ccccc2)c2ccccc2)c1 |  | 87.1% |
| COc1cc2c(cc1OC)CC(=O)N(CCCN(C)C[C@H]1Cc3cc(OC)c(OC)cc31)CC2 |  | 118% |
| NCc1c[nH]c(=S)n1[C@H]1CCc2c(F)cc(F)cc2C1 | 14.8 µM (active) |  |
| CCNC(=O)Nc1ccc(Oc2ncnc(N)c2C=NOC)cc1Cl | 3.72 µM (active) |  |
| COc1cc2nccc(Oc3ccc(NC(=O)Nc4ccc(F)cc4F)c(F)c3)c2cc1OC |  | 110% |
| CO[C@H]1C=CO[C@@]2(C)Oc3c(C)c(O)c4c(O)c(c(C=NN5CCN(C)CC5)c(O)c4c3C2=O)NC(=O)C(C)=CC=C[C@H](C)[C@H](O)[C@@H](C)[C@@H](O)[C@@H](C)[C@H](OC(C)=O)[C@H]1C |  | 131% [at 15.3 µM] |
| Nc1ccn([C@@H]2O[C@H](CO)[C@@H](O)[C@H]2O)c(=O)n1 |  | 149% |
| CC(C)c1c(C(=O)Nc2ccccc2)c(-c2ccccc2)c(-c2ccc(F)cc2)n1CC[C@H](O)C[C@@H](O)CC(=O)O | 14.8 µM (active) |  |
| CSc1cccc(Nc2ncc3cc(-c4c(Cl)cccc4Cl)c(=O)n(C)c3n2)c1 | 0.372 µM (active) |  |
| Cc1ccc(C2=Nc3ccc(Cl)cc3OC2)cc1 | 4.69 µM (active) |  |
| C[C@@H]1[C@H](C)CC[C@]2(C(=O)O)CC[C@]3(C)C(=CC[C@@H]4[C@@]5(C)CC[C@H](O)C(C)(C)[C@H]5CC[C@]43C)[C@@H]12 | 42.9 µM (active) |  |
| CN1C(=O)C[C@H](C(=O)N[C@@H](Cc2cnc[nH]2)C(=O)N2CCC[C@@H]2C(N)=O)NC1=O |  | 117% |
| C[C@]12C=CC(=O)C=C1CC[C@@H]1[C@@H]2[C@@H](O)C[C@@]2(C)[C@@H]1CC[C@]2(O)C(=O)CO |  | 107% |
| O=C(O)c1ccc(O)c2ncc(N3CCOCC3)cc12 |  | 104% |
| O=c1cc(-c2ccc(O)c(O)c2)oc2cc(O)cc(O)c12 |  | 116% |
| FC(F)(F)c1ccc(C=Cc2nc(COc3ccc(CCCCn4ccnn4)cc3)co2)cc1 | 0.0662 µM (active) |  |
| COc1ccc(-c2oc3c(CC=C(C)C)c(O)cc(O)c3c(=O)c2O)cc1 | 20.9 µM (active) |  |
| CO[C@H]1/C=C\O[C@@]2(C)Oc3c(C)c(O)c4c(O)c(c(C=NN5CCN(C6CCCC6)CC5)c(O)c4c3C2=O)NC(=O)C(C)=CC=C[C@H](C)[C@H](O)[C@@H](C)[C@@H](O)[C@@H](C)[C@H](OC(C)=O)[C@H]1C | 0.372 µM (active) |  |

assay: Quantitative High-Throughput drug screen in 47 multiple myeloma cell lines against the NCATS MIPE library collection: Delta47_JCRB cell viability assay (AID 1918925; also: nearly all actives have a fitted effect of over 45% in size;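 as to viability (% of DMSO): 0% = media-only wells and 100% = DMSO-only wells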); conditions: Delta47 myeloma viability, CellTiter-Glo ATP, 48 h; series mostly up to 45.8 µM; viability (% of DMSO): at the top concentration
How it was run: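 qHTS of the MIPE 4.0 collection: 500 myeloma cells/well, 48 h drug exposure at 37C in 5% CO2, then CellTiter-Glo for 5 min at room temperature before luminescence reading.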

| SMILES | viability (% of DMSO) | Potency |
| --- | --- | --- |
| CCCCCCCCCCCCCCCC(=O)O[C@H]1[C@@H](O)[C@@H](O)[C@@H]([C@H](NC(=O)[C@@H]2C[C@@H](CCC)CN2C)[C@H](C)Cl)O[C@@H]1SC | 120% |  |
| CNC(=O)[C@H](Cc1ccccc1)NC(=O)[C@H](CC(C)C)[C@H](CSc1cccs1)C(=O)NO |  | 18.7 µM (active) |
| CC(=O)OCC(=O)[C@@]1(O)CC[C@H]2[C@@H]3CCC4=CC(=O)C=C[C@]4(C)[C@@H]3[C@@H](O)C[C@@]21C | 100% |  |
| OC(c1cc(C(F)(F)F)nc2c(C(F)(F)F)cccc12)C1CCCCN1 (stereo unspecified) |  | 26.4 µM (active) |
| C[C@@H]1CC=CC=CC=CC=C[C@@H](O[C@@H]2O[C@H](C)[C@@H](O)[C@H](N)[C@H]2O)C[C@@H]2O[C@](O)(C[C@@H](O)C[C@@H]3O[C@@H]3C=CC(=O)O1)C[C@H](O)[C@@H]2C(=O)O |  | 11.8 µM (active) |
| CC(C)C[C@H](NC(=O)c1cc2ccccc2s1)C(=O)N1CCN(C(=O)[C@H](CO)NS(=O)(=O)c2ccc(Cl)cc2Cl)CC1 |  | 26.4 µM (active) |
